The source of these data is the antibiotic and cytotoxicity screens of Wong et al. (2023).

Structures are written as SMILES. About 3,300 (8.5%) of roughly 39,000 compounds were called active. What follows is part of a selection rich in actives, with near analogues and random picks from the rest.

In this assay the test system is HepG2. Nature of the assay: cytotoxicity call (relative viability < 0.9). Conditions: 10 µM.
Consider `C=C[C@H]1[C@H](O[C@H]2O[C@@H](CO)[C@@H](O)[C@@H](O)[C@@H]2O)OC=C(C(=O)OC)[C@H]1CCOC(=O)c1cc(O)c(O)c(O)c1`, for which the cytotoxicity call was “inactive”.

For `C[C@@H]1CN([C@@H](C)CO)C(=O)Cc2cc(NC(=O)C3CCCCC3)ccc2O[C@H]1CN(C)Cc1ccc(Cl)c(Cl)c1`, the cytotoxicity call was “inactive”. To `C/C=C/c1ccc2c(c1)O[C@H](CN(C)S(=O)(=O)c1ccccc1OC)[C@H](C)CN([C@H](C)CO)S2(=O)=O` belongs “inactive”; to `O=C(C[C@H]1CC[C@H]2[C@@H](COC[C@H](O)CN2C(=O)Nc2ccc(Cl)cc2)O1)NCCc1ccncc1`, “inactive”; to `Cc1ncc(NC(=O)c2ccc(CN3CCN(C)CC3)c(C(F)(F)F)c2)cc1Nc1nccc(-c2cccnc2)n1`, “active”. To `C[C@H](CO)N1C[C@H](C)[C@H](CN(C)Cc2ccc(C(F)(F)F)cc2)Oc2c(NC(=O)Nc3ccc(F)cc3)cccc2C1=O` belongs “inactive”.

As for `C[C@H]1CN([C@@H](C)CO)C(=O)c2cc(NS(C)(=O)=O)ccc2O[C@H]1CN(C)Cc1ccc(C(=O)Nc2ccccc2N)cc1`, the cytotoxicity call was “inactive”. Turning to `C[C@@H]1CCCCO[C@H](CN(C)Cc2ccc(C(F)(F)F)cc2)[C@H](C)CN([C@H](C)CO)C(=O)c2cc(NC(=O)Nc3ccccc3)ccc2O1`, the cytotoxicity call was “active”. Consider `CO[C@H]1CN(C)C(=O)c2cc(NC(=O)c3ccccc3)ccc2OC[C@@H](C)N(C(=O)CN(C)C)C[C@H]1C`, for which the cytotoxicity call is “inactive”. To `O=C(C[C@H]1C[C@@H]2c3cc(NC(=O)c4ccc5c(c4)OCO5)ccc3O[C@@H]2[C@@H](CO)O1)NCc1ccc(Oc2ccccc2)cc1` belongs “active”; to `C[C@@H]1CCCCO[C@H](CN(C)S(=O)(=O)c2ccc(Cl)cc2)[C@H](C)CN([C@H](C)CO)C(=O)c2cc(NS(=O)(=O)c3ccc(Cl)cc3)ccc2O1`, “active”; to `CN1CCN(C(=O)C[C@H]2CC[C@@H]3[C@@H](COc4ccc(NC(=O)c5cccs5)cc4C(=O)N3C)O2)CC1`, “inactive”. For `COc1ccccc1CNC(=O)C[C@@H]1C[C@@H]2c3cc(NC(=O)Cc4ccncc4)ccc3O[C@@H]2[C@@H](CO)O1`, the cytotoxicity call is “inactive”. As for `COCCNC(=O)C[C@H]1CC[C@@H]2[C@H](COC[C@H](O)CN2S(=O)(=O)c2ccccc2C)O1`, the entry is “inactive”; as for `C[C@@H]1CN([C@@H](C)CO)C(=O)c2cc(NC(=O)Cc3ccccc3)ccc2O[C@@H]1CN(C)S(=O)(=O)c1ccccc1`, “inactive”; as for `C[C@@H]1CN([C@H](C)CO)C(=O)c2cc(NC(=O)Cc3ccccc3)ccc2O[C@@H](C)CCCCO[C@H]1CN(C)S(=O)(=O)c1ccc(F)cc1`, “inactive”.

On to `C[C@@H]1CCCCO[C@@H](CN(C)CC2CCCCC2)[C@H](C)CN([C@@H](C)CO)C(=O)c2cc(NC(=O)NC3CCCCC3)ccc2O1`, for which the cytotoxicity call is “inactive”. As for `COc1ccc(S(=O)(=O)Nc2ccc3c(c2)C(=O)N([C@@H](C)CO)C[C@H](C)[C@@H](CN(C)C(=O)Nc2ccc4c(c2)OCO4)OCCCC[C@@H](C)O3)cc1`, the entry is “inactive”. As for `O=C(C[C@@H]1C[C@@H]2c3cc(NC(=O)NC4CCCC4)ccc3O[C@@H]2[C@@H](CO)O1)NCc1ccc2c(c1)OCO2`, the cytotoxicity call is “inactive”.

Consider `CNC(=O)c1c(O)c2ccccc2[nH]c1=O`, for which the cytotoxicity call was “inactive”. For the compound `Cc1ccc(S(=O)(=O)Nc2ccc3c(c2)C(=O)N([C@H](C)CO)C[C@H](C)[C@@H](CN(C)Cc2ccc(Cl)c(Cl)c2)OCCCC[C@H](C)O3)cc1`, the cytotoxicity call was “inactive”.

For `COc1ccc(S(=O)(=O)N(C)C[C@@H]2Oc3cc(-c4ccccc4OC)ccc3S(=O)(=O)N([C@H](C)CO)C[C@@H]2C)cc1`, the cytotoxicity call was “active”. Turning to `CO[C@@H]1CN(C)C(=O)c2cc(NC(=O)c3ccc(F)cc3)ccc2OC[C@H](C)N(C(=O)CN(C)C)C[C@@H]1C`, the cytotoxicity call was “inactive”. In the case of `C[C@@H]1CCCCO[C@@H](CN(C)C(=O)Nc2ccc(C(F)(F)F)cc2)[C@@H](C)CN([C@H](C)CO)C(=O)c2cc(NS(=O)(=O)c3cn(C)cn3)ccc2O1`, the cytotoxicity call was “inactive”.

Turning to `CC(C)NC(=O)Nc1ccc2c(c1)C(=O)N([C@@H](C)CO)C[C@@H](C)[C@@H](CN(C)S(=O)(=O)c1cn(C)cn1)OCCCC[C@@H](C)O2`, the cytotoxicity call was “inactive”. To `C[C@@H]1CN([C@@H](C)CO)C(=O)c2cccc(NS(=O)(=O)c3ccccc3)c2O[C@@H]1CN(C)S(=O)(=O)c1cn(C)cn1` belongs “inactive”.

In the case of `Cc1ccc(S(=O)(=O)Nc2ccc3c(c2)C(=O)N([C@@H](C)CO)C[C@@H](C)[C@@H](CN(C)Cc2ccc4c(c2)OCO4)OCCCC[C@H](C)O3)cc1`, the cytotoxicity call was “inactive”. On to `Cc1noc(C)c1NC(=O)N(C)C[C@@H]1Oc2ccc(NS(=O)(=O)c3c(C)noc3C)cc2C(=O)N([C@@H](C)CO)C[C@H]1C`, for which the cytotoxicity call is “inactive”.
